# PubChem BioAssay (NCI)
# Compounds without any hit were thinned out: in the full panel of roughly 79,000, 15% have a hit. A number with no mark means an inactive call. Activity calls are given as the source filed them. Cut-off read from the data, not from the text of the source: active = growth inhibition above about 70%; inactive = the rest.
# Assays:
# [1] = NCI Yeast Anticancer Drug Screen. Data for the rad50 strain (AID 155);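 note: 0% = growth of vehicle-only cultures of the same strain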; details: S. cerevisiae rad50 strain growth inhibition, active compounds read high
# Procedure, shortened: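 Relative growth inhibition (compound vs vehicle) was measured in yeast with a defined repair-gene alteration.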
# [2] = NCI Yeast Anticancer Drug Screen. Data for the mec2-1 strain (AID 157); details: S. cerevisiae mec2-1 strain, active compounds read high
# Procedure, shortened: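 Test agents were screened against the mec2-1 yeast strain, with defined DNA repair or cell cycle alteration. Growth was scored as inhibition against vehicle-only controls.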
# [3] = NCI Yeast Anticancer Drug Screen. Data for the sgs1 mgt1 strain (AID 161);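 note: 0% = growth of cultures given vehicle only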; details: S. cerevisiae sgs1 mgt1 strain, active compounds read high
# Procedure, shortened: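 Mutant yeast exposed to compound; growth scored against vehicle-only wells.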
# [4] = NCI Yeast Anticancer Drug Screen. Data for the cln2 rad14 strain (AID 165);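 note: 0% = growth equal to vehicle treated cultures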; details: S. cerevisiae cln2 rad14 strain, active compounds read high
# Procedure, shortened: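 Growth of compound-exposed yeast (cln2 rad14 genotype) measured and expressed as inhibition relative to vehicle.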
# [5] = NCI Yeast Anticancer Drug Screen. Data for the bub3 strain (AID 167); details: S. cerevisiae bub3 mutant strain, active compounds read high
# Procedure, shortened: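 Screening used yeast with an engineered genetic alteration affecting cell cycle control. Compound-exposed cultures were compared with vehicle cultures, and reduced growth was taken as inhibition.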
# [6] = NCI Yeast Anticancer Drug Screen. Data for the mlh1 rad18 strain (AID 175); details: S. cerevisiae mlh1 rad18 strain growth inhibition, active compounds read high
# Procedure, shortened: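 In this whole-cell yeast screen, a strain with altered DNA damage repair is challenged with compound, and its growth is measured against matched vehicle-treated controls.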
# [7] = at 5.0 µM (retest, dose inferred, filed as 0.5)
# [8] = at 50.0 µM (retest, dose inferred, filed as 5.0)
Compound,"growth inhibition [1, 7]","growth inhibition [1, 8]",growth inhibition ([1]; at 50.0 µM),"growth inhibition [2, 7]","growth inhibition [2, 8]",growth inhibition ([2]; at 50.0 µM),"growth inhibition [3, 7]","growth inhibition [3, 8]",growth inhibition ([3]; at 50.0 µM),"growth inhibition [4, 7]","growth inhibition [4, 8]",growth inhibition ([4]; at 50.0 µM),"growth inhibition [5, 7]","growth inhibition [5, 8]",growth inhibition ([5]; at 50.0 µM),"growth inhibition [6, 7]","growth inhibition [6, 8]",growth inhibition ([6]; at 50.0 µM)
C[C@]12CCC(=O)C=C1CC[C@@H]1[C@@H]2[C@@H](O)C[C@@]2(C)[C@H]1CC[C@]2(O)C(=O)COC(=O)CCC1CCCC1,83% (active),91% (active),83.9% (active),29%,95% (active),84.1% (active),51%,96% (active),82% (active),49%,96% (active),82.7% (active),51%,95% (active),77.2% (active),75% (active),92% (active),84.3% (active)
CCCCCCCCCCCCOC(=O)CC1CC(C(C)=O)C1(C)C (stereo not drawn),2%,-9%,18.5%,0%,-7%,-20.8%,0%,-7%,24.1%,1%,-8%,84.3% (active),-3%,-13%,11.2%,25%,-4%,41.2%
COC1OC(CBr)C(OC(c2ccccc2)(c2ccccc2)c2ccccc2)C(OC(c2ccccc2)(c2ccccc2)c2ccccc2)C1OC(c1ccccc1)(c1ccccc1)c1ccccc1 (stereo not drawn),-11%,11%,98.8% (active),-12%,-27%,98.7% (active),-11%,-9%,98.5% (active),-8%,33%,96.5% (active),-2%,25%,97.7% (active),-5%,32%,98% (active)
O=C(c1ccccc1)C(Br)CCCC(Br)C(=O)c1ccccc1 (stereo not drawn),30%,64%,97% (active),16%,51%,96.3% (active),19%,81% (active),96% (active),15%,32%,67.2%,23%,73% (active),97.3% (active),24%,60%,95.5% (active)
CC(=O)OCc1cc2ccccc2nc1C(Br)(Br)Br,-11%,95% (active),96% (active),-6%,95% (active),95.8% (active),39%,99% (active),97.5% (active),-4%,96% (active),96.7% (active),62%,99% (active),95.2% (active),39%,96% (active),96.7% (active)
COC(=O)Oc1nn(C(=O)OC)c(=O)c2ccccc12,-18%,87% (active),90.9% (active),-3%,45%,24.2%,-17%,43%,44.4%,7%,66%,99.6% (active),5%,58%,99.5% (active),-12%,54%,86.5% (active)
